From the supplement of paper PMC10121225 come the findings set out here.
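Also: immunostained co-cultures imaged by high-content microscopy, Z-score per plate against mean and SD of 0.1% DMSO wells, compounds added on differentiation day 18, analysed day 21.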

The assay concerns hN + hpA co-culture (H1 iNGN2 human neurons + human primary astrocytes). Put plainly: presynaptic density (SYNAPSIN1 puncta per MAP2 neurite area), Z-score vs DMSO controls; higher = more presynaptic puncta (synapse-promoting). As to conditions: 3 µM; 72 h.
As for `CCOC(=O)CCNc1cc(N2CCc3ccccc3CC2)nc(-c2ccccn2)n1`, the “presynaptic density (Z-score)” value was -3.3.

Consider `COc1cc(OC)c(/C=C/S(=O)(=O)Cc2ccc(OC)c(NCC(=O)O)c2)c(OC)c1`, for which the “presynaptic density (Z-score)” value is -3.31. As to `COc1cc(OC2CCN(C)CC2)ccc1Nc1ncc2c(n1)n(C1CCCC1)c(=O)n2C`, the “presynaptic density (Z-score)” value is -0.583.
